Drawing on PubChem BioAssay (NCI), this text covers growth for eight molecules.

The panel holds about 83,000 compounds, 20% with a hit somewhere; the sample as a whole holds those more often.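 A percent growth of 40 corresponds to 60% growth inhibition; 0 means no net growth; -100 means all cells died. Active threshold: below 10.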 Values without a mark were called inactive. Active and inactive are the calls of the source.

What all share (test): NCI-60 one-dose screen, 48 h (100 = growth as untreated, 0 = no growth, -100 = all killed)
Details in all cases: 10 µM unless noted

Assay [1] has as its system SK-MEL-2 melanoma.
Assay [2] concerns EKVX NSCLC.
Assay [3] deals with SN12C renal.
In assay [4] the test system is UO-31 renal.
Assay [5] concerns TK-10 renal.
Assay [6] deals with ACHN renal.
The subject of assay [7] is CAKI-1 renal.
Assay [8] concerns A498 renal.
Assay [9] relates to CCRF-CEM leukemia.
Assay [10] has as its system MOLT-4 leukemia.
Assay [11] deals with SR leukemia.
Assay [12] deals with RPMI-8226 leukemia.
Assay [13] relates to OVCAR-8 ovarian.
In assay [14] the test system is OVCAR-5 ovarian.
Assay [15] has as its system OVCAR-4 ovarian.
Assay [16] deals with SK-OV-3 ovarian.
Assay [17] relates to IGROV1 ovarian.
Assay [18] has as its system OVCAR-3 ovarian.
Assay [19] relates to HS 578T breast.
The test system of assay [20] is NCI/ADR-RES ovarian.

Consider `COc1cc(-c2ccc(-c3ccc(C(=N)N)s3)s2)cc(OC)c1OC`, for which the growth is 70% in [1]; 74.4% in [2]; 60% in assay [3]; 67.1% in assay [4]; 82.8% in assay [5]; 2.6% (active) in assay [6]. Also, the growth in assay [7] was 41.7%; in assay [8], 84.5%; in assay [9], -7.27% (active); in assay [10] it was 4.68% (active); in [11], -20.7% (active); in [12], -34.7% (active). The growth in assay [13] is 13.9%; in assay [14] it was 64.6%; in assay [15], 45.1%; in assay [16], 85%; in assay [17], 71.7%; in [18], 3.44% (active). The growth in assay [19] is 44.1%; in assay [20] it was 77.9%.
Consider `COc1cccc(CNc2nnc(C)c(C)n2)c1O`, for which the growth is 106% in [1]; 104% in assay [2]; 96.7% in assay [3]; 91.6% in assay [4]; 108% in assay [5]; 110% in assay [6]. The growth was 100% in assay [7]; 95.3% in assay [8]; 101% in [9]; 109% in [10]; 102% in [11]; 100% in [12]. The growth in assay [13] is 99.2%; in assay [14], 108%; in [15], 103%; in assay [16], 87%; in assay [17], 107%; in [18], 110%. Moreover, the growth is 108% in assay [19] and 104% in assay [20].
As for `Oc1c(Cl)cc(Cl)c2ccc(CN3CCNCC3)nc12`, the growth in assay [1] was 66.8%; in assay [2], 48.7%; in assay [3] it was 42.8%; in assay [4] it was 3.7% (active); in [5] it was 56.3%; in assay [6] it was 31.1%. Also, the growth in assay [7] was 21.8%; in [8] it was 63.3%; in assay [9], 36.1%; in assay [10], 39.7%; in assay [11], 25.6%; in [12], 39.4%. The growth was 27.5% in [13]; 82.4% in assay [14]; 37.7% in assay [15]; 52.8% in assay [16]; 43.3% in [17]; 42.9% in assay [18]. Also, the results for the growth in assay [19] and in assay [20] were 70.4% and 5.37% (active), respectively.
For `Cc1cccc(CN(Nc2ccccc2)c2ccccc2)n1`, the growth in assay [1] was 115%; in assay [2], 79.4%; in assay [3], 97.8%; in [4], 91.8%; in assay [5] it was 108%; in assay [6], 102%. Further, the growth in assay [7] is 87.3%; in assay [8] it was 98%; in assay [9], 91.2%; in [10] it was 91.1%; in assay [11] it was 93%; in assay [12], 96.3%. The growth was 98.5% in assay [13]; 102% in assay [14]; 109% in assay [15]; 104% in assay [16]; 127% in [17]; 99.5% in assay [18]. In addition, the growth in assay [19] is 109%; in assay [20] it was 102%.
Take `O=C(Nc1ncc(Cc2ccccc2Cl)s1)c1ccc2c(c1)OCCO2`: the growth in assay [1] was 39.8%; in assay [2] it was 33.8%; in assay [3], 30.2%; in assay [4] it was 51.9%; in assay [5], 46.2%; in assay [6], 37.3%. Besides, the growth in assay [7] is 20%; in assay [8] it was -0.0402% (active); in [9], 6.45% (active); in assay [10], 7.02% (active); in [11] it was 5.14% (active); in assay [12] it was 19.3%. Moreover, the growth in [13] is 24.2%; in [14], 33.2%; in [15], 43.5%; in [16], 32.5%; in [17], 28.4%; in [18], -14.4% (active). For the same molecule, the growth in assay [19] is 19.8%; in [20], 14.5%.
As for `Cc1c2cnccc2c(C)c2c1c1cc(C(=O)O)ccc1n2C`, the growth in assay [1] was -65.5% (active); in [2], 16%; in [3], 0.942% (active); in assay [4] it was -36.5% (active); in assay [5], -7.59% (active); in assay [6] it was -15% (active). Also, the growth in [7] was -6.62% (active); in assay [8], -57.4% (active); in [9], 5.53% (active); in assay [10], 1.6% (active); in assay [11], 18.6%; in assay [12] it was -1.59% (active). Also, the growth in assay [13] was 5.83% (active); in [14], 9.91% (active); in assay [15] it was -4.45% (active); in [16], -4.58% (active); in assay [17], 0.419% (active); in assay [18] it was 0.0817% (active). Also, the growth was 8.93% (active) in assay [19] and 3.03% (active) in assay [20].
Consider `CCN1CCN(c2nc(NNC(=O)c3ccc(OC)cc3)nc(N3CCN(C(c4ccccc4)c4ccccc4)CC3)n2)CC1`, for which the growth is 78% in assay [1]; 82.6% in assay [2]; 45.7% in [3]; 61.2% in assay [4]; 49.5% in assay [5]; 34% in assay [6]. Besides, the growth in [7] is 24%; in assay [8], 60.1%; in [9] it was 43.8%; in assay [10], 16.3%; in [11], -8.03% (active); in [12] it was 12.3%. Also, the growth was 63.1% in [13]; 106% in assay [14]; 49.1% in [15]; 48.3% in assay [16]; 72.3% in assay [17]; 11.7% in assay [18]. Besides, the results for the growth in assay [19] and in assay [20] were 46.2% and 73.4%, respectively.
`CCCCN(CCC#N)C(N)=O`: the growth was 104% in assay [1]; 101% in assay [2]; 106% in assay [3]; 98.4% in [4]; 98.9% in assay [5]; 97.7% in [6]. The growth in assay [7] was 82.7%; in assay [8], 89.6%; in assay [9], 96.7%; in assay [10] it was 107%; in assay [11], 130%; in [12] it was 113%. Also, the growth in [13] was 107%; in assay [14], 106%; in assay [15], 122%; in [16], 109%; in [17] it was 100%; in [18], 89.7%. In addition, the values for the growth in [19] and in [20] were 105% and 109%, respectively.
